“And” between values parts separate entries of the source, which are not always exact repeats. Identical values can stand only once. The whole screen tested about 5,500 compounds, of which about 2,000 (36%) were called active. About 18% were inconclusive and are not listed. Cut-off read from the data, not from the text of the source: active = normalized growth mostly below about 0.91 (no sharp cut-off); inconclusive = no clear call, values can overlap the other calls; inactive = mostly above about 0.92. This is one part of the list. Some compounds were tested as several samples or in several runs, with calls that do not always agree.
Assay: chemical genetic growth profiling, strain panel (AID 1159580);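 note: tested at 20 µM; growth read once vehicle control cultures reached saturation at 30 °C; 1 = growth at the plate median or of vehicle wells; lower values mean less growth of the strain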
Conditions: S. cerevisiae deletion strains, growth OD

Cc1cc2c(C(C)C)c(O)c(O)c(C=O)c2c(O)c1-c1c(C)cc2c(C(C)C)c(O)c(O)c(C=O)c2c1O
normalized growth (locus YAL013W, strain DEP1, stronger effect = lower value): 0.328 (active) and 0.919 (inactive) | normalized growth (locus YAL021C, strain ccr4, stronger effect = lower value): 0.423 (active) and 0.368 (active) | normalized growth (locus YAL026C, strain drs2, stronger effect = lower value): 0.446 (active) and 0.519 (active) | normalized growth (locus YAL030W, strain snc1, stronger effect = lower value): 0.842 (active) and 0.874 (active) | normalized growth (locus YBL061C, strain skt5, stronger effect = lower value): 0.762 (active) and 0.747 (active) | normalized growth (locus YBR009C, strain hhf1, stronger effect = lower value): 0.779 (active) and 0.854 (active) | normalized growth (locus YBR021W, strain FUR4, stronger effect = lower value): 0.953 (inactive) and 0.977 (inactive) | normalized growth (locus YBR023C, strain chs3, stronger effect = lower value): 0.715 (active) and 0.692 (active) | normalized growth (locus YBR171W, strain sec66, stronger effect = lower value): 0.862 (active) and 0.922 (inactive) | normalized growth (locus YBR229C, strain ROT2, stronger effect = lower value): 0.936 (inactive) and 0.948 (inactive) | normalized growth (locus YBR231C, strain swc5, stronger effect = lower value): 0.637 (active) and 0.64 (active) | normalized growth (locus YBR279W, strain paf1, stronger effect = lower value): 0.778 (active) and 0.751 (active) | normalized growth (locus YCL011C, strain gbp2, stronger effect = lower value): 0.819 (active) and 0.854 (active) | normalized growth (locus YCL016C, strain dcc1, stronger effect = lower value): 0.842 (active) and 0.831 (active) | normalized growth (locus YCL029C, strain bik1, stronger effect = lower value): 0.798 (active) and 0.939 (inactive) | normalized growth (locus YCL061C, strain MRC1, stronger effect = lower value): 0.845 (active) | normalized growth (locus YCL069W, strain vba3, stronger effect = lower value): 0.813 (active) and 0.879 (active) | normalized growth (locus YCR088W, strain abp1, stronger effect = lower value): 0.842 (active) and 0.919 (active) | normalized growth (locus YDL005C, strain med2, stronger effect = lower value): 0.971 (inactive) | normalized growth (locus YDL035C, strain GPR1, stronger effect = lower value): 0.662 (active) and 0.799 (active) | normalized growth (locus YDL040C, strain nat1, stronger effect = lower value): 0.943 (inactive) and 0.953 (inactive) | normalized growth (locus YDL074C, strain BRE1, stronger effect = lower value): 0.589 (active) and 0.751 (active) | normalized growth (locus YDL101C, strain DUN1, stronger effect = lower value): 0.742 (active) and 0.847 (active) | normalized growth (locus YDL134C, strain PPH21, stronger effect = lower value): 0.738 (active) and 0.848 (active) | normalized growth (locus YDL185W, strain tfp1, stronger effect = lower value): 0.926 (inactive) and 0.966 (inactive) | normalized growth (locus YDL192W, strain arf1, stronger effect = lower value): 0.689 (active) and 0.978 (inactive) | normalized growth (locus YDR001C, strain nth1, stronger effect = lower value): 0.881 (active) and 0.925 (inactive) | normalized growth (locus YDR069C, strain doa4, stronger effect = lower value): 0.53 (active) and 0.604 (active) | normalized growth (locus YDR101C, strain arx1, stronger effect = lower value): 0.849 (active) and 0.943 (inactive) | normalized growth (locus YDR137W, strain rgp1, stronger effect = lower value): 0.161 (active) and 0.167 (active) | normalized growth (locus YDR150W, strain NUM1, stronger effect = lower value): 0.785 (active) and 0.912 (inactive) | normalized growth (locus YDR159W, strain sac3, stronger effect = lower value): 0.653 (active) and 0.717 (active) | normalized growth (locus YDR162C, strain NBP2, stronger effect = lower value): 0.342 (active) and 0.819 (active) | normalized growth (locus YDR195W, strain ref2): 0.84 (active) and 0.864 (inactive) | normalized growth (locus YDR297W, strain sur2, stronger effect = lower value): 0.79 (active) and 0.863 (active) | normalized growth (locus YDR318W, strain mcm21, stronger effect = lower value): 0.847 (active) and 0.965 (inactive) | normalized growth (locus YDR334W, strain swr1, stronger effect = lower value): 0.477 (active) and 0.674 (active) | normalized growth (locus YDR335W, strain msn5, stronger effect = lower value): 0.677 (active) and 0.769 (active) | normalized growth (locus YDR388W, stronger effect = lower value): 0.793 (active) and 0.972 (inactive) | normalized growth (locus YDR392W, strain spt3, stronger effect = lower value): 0.56 (active) and 0.438 (active) | normalized growth (locus YDR502C, strain sam2, stronger effect = lower value): 0.769 (active) and 0.937 (inactive) | normalized growth (locus YEL003W, strain gim4, stronger effect = lower value): 0.761 (active) and 0.805 (active) | normalized growth (locus YEL037C, strain rad23, stronger effect = lower value): 0.786 (active) and 0.813 (active) | normalized growth (locus YEL061C, strain CIN8 (second series), stronger effect = lower value): 0.814 (active) and 0.916 (inactive) | normalized growth (locus YEL061C, strain CIN8, stronger effect = lower value): 0.777 (active) and 0.853 (active) | normalized growth (locus YER015W, strain faa2, stronger effect = lower value): 0.649 (active) and 0.698 (active) | normalized growth (locus YER016W, strain bim1, stronger effect = lower value): 0.849 (active) and 0.883 (active) | normalized growth (locus YER110C, stronger effect = lower value): 0.943 (inactive) and 1.02 (inactive) | normalized growth (locus YER111C, strain swi4, stronger effect = lower value): 0.456 (active) and 0.668 (active) | normalized growth (locus YER155C, strain BEM2 (second series), stronger effect = lower value): 0.674 (active) and 0.758 (active) | normalized growth (locus YER155C, strain BEM2, stronger effect = lower value): 0.865 (active) and 0.912 (active) | normalized growth (locus YER167W, strain BCK2, stronger effect = lower value): 0.83 (active) and 0.895 (active) | normalized growth (locus YFR010W, strain ubp6, stronger effect = lower value): 0.644 (active) and 0.732 (active) | normalized growth (locus YGL078C, strain dbp3, stronger effect = lower value): 0.976 (inactive) and 1.01 (inactive) | normalized growth (locus YGL086W, strain mad1, stronger effect = lower value): 0.937 (inactive) | normalized growth (locus YGL167C, strain pmr1, stronger effect = lower value): 0.868 (active) and 0.833 (active) | normalized growth (locus YGL173C, strain kem1, stronger effect = lower value): 0.564 (active) and 0.591 (active) | normalized growth (locus YGL227W, strain vid30, stronger effect = lower value): 0.953 (inactive) and 0.989 (inactive) | normalized growth (locus YGL240W, strain doc1, stronger effect = lower value): 0.892 (inactive) and 0.952 (inactive) | normalized growth (locus YGL248W, strain PDE1, stronger effect = lower value): 0.764 (active) and 0.805 (active) | normalized growth (locus YGL253W, strain hxk2, stronger effect = lower value): 0.629 (active) and 0.698 (active) | normalized growth (locus YGR078C, strain PAC10, stronger effect = lower value): 0.776 (active) | normalized growth (locus YGR135W, strain pre9, stronger effect = lower value): 0.821 (active) and 0.901 (inactive) | normalized growth (locus YGR229C, strain SMI1, stronger effect = lower value): 0.126 (active) | normalized growth (locus YGR252W, strain gcn5, stronger effect = lower value): 0.806 (inactive) and 0.95 (inactive) | normalized growth (locus YHR013C, strain ard1, stronger effect = lower value): 0.651 (active) and 0.608 (active) | normalized growth (locus YHR027C, strain rpn1, stronger effect = lower value): 0.56 (active) and 0.593 (active) | normalized growth (locus YHR030C, strain SLT2, stronger effect = lower value): 0.64 (active) and 0.992 (inactive) and 0.854 (active) | normalized growth (locus YHR079C, strain IRE1 (second series), stronger effect = lower value): 0.841 (active) and 0.953 (inactive) | normalized growth (locus YHR079C, strain IRE1, stronger effect = lower value): 1.01 (inactive) | normalized growth (locus YHR094C, strain hxt1, stronger effect = lower value): 0.979 (inactive) and 1 (inactive) | normalized growth (locus YHR129C, strain ARP1, stronger effect = lower value): 0.731 (active) and 0.811 (active) | normalized growth (locus YHR142W, strain chs7, stronger effect = lower value): 0.537 (active) and 0.619 (active) | normalized growth (locus YHR200W, strain rpn10, stronger effect = lower value): 0.876 (active) and 0.977 (inactive) | normalized growth (locus YIL066C, strain RNR3, stronger effect = lower value): 0.6 (active) and 0.744 (active) | normalized growth (locus YIL073C, strain SPO22, stronger effect = lower value): 0.421 (active) and 0.743 (inactive) | normalized growth (locus YIL125W, strain kgd1, stronger effect = lower value): 1.05 (inactive) and 0.996 (inactive) | normalized growth (locus YIR030C, strain dcg1, stronger effect = lower value): 0.89 (active) and 0.994 (inactive) | normalized growth (locus YJL092W, strain hpr5, stronger effect = lower value): 0.799 (active) and 0.852 (active) | normalized growth (locus YJL095W, strain BCK1 (second series), stronger effect = lower value): 0.644 (active) and 0.629 (active) | normalized growth (locus YJL095W, strain BCK1, stronger effect = lower value): 0.534 (active) and 0.961 (inactive) and 0.744 (active) | normalized growth (locus YJL115W, strain asf1, stronger effect = lower value): 0.794 (active) and 0.86 (active) | normalized growth (locus YJL129C, strain trk1, stronger effect = lower value): 0.897 (inactive) and 0.937 (inactive) | normalized growth (locus YJL134W, strain LCB3, stronger effect = lower value): 0.875 (active) and 0.934 (inactive) | normalized growth (locus YJL154C, strain vps35, stronger effect = lower value): 0.857 (active) and 0.853 (active) | normalized growth (locus YJL164C, strain tpk1, stronger effect = lower value): 0.774 (active) and 0.762 (active) | normalized growth (locus YJL166W, strain qcr8, stronger effect = lower value): 0.75 (active) and 0.82 (active) | normalized growth (locus YJL168C, strain set2, stronger effect = lower value): 0.935 (inactive) and 0.981 (inactive) | normalized growth (locus YJL187C, strain SWE1 (second series), stronger effect = lower value): 0.553 (active) and 0.71 (active) | normalized growth (locus YJL187C, strain SWE1, stronger effect = lower value): 0.804 (active) | normalized growth (locus YJR043C, strain POL32, stronger effect = lower value): 0.594 (active) and 0.749 (active)

— PubChem BioAssay AID1159580 (chemical genetic matrix, 2015)
